Our source for the sensor-assay potency score (higher = more potent) values is the OligoGym collection.
Also: reference of the scale not given here.

One test has as its target HIST2H3A. As to the kind of experiment: pooled miR-30 sensor sort-seq; sequence = guide strand. The note with it: shRNA.
The sequence AAGTCCTGCGCGATCTCGCGTA had a sensor-assay potency score (higher = more potent) of -1.16.

Sequence TGGACTTCTGGTAGCGCCGGAT gave a sensor-assay potency score (higher = more potent) of -1.34.

For the sequence TTCGTGTCTTCGAACAGCCCCA, the sensor-assay potency score (higher = more potent) is -0.563.

TCCGTCTTAAAGTCCTGCGCGA had a sensor-assay potency score (higher = more potent) of -1.2.

With TTAAAGTCCTGCGCGATCTCGC, the sensor-assay potency score (higher = more potent) is -0.191.

For TTGGGCATAATGGTCACGCGCT, the sensor-assay potency score (higher = more potent) is -0.549.

The sequence TTGCCGCCGGTCGACTTGCGAG displayed a sensor-assay potency score (higher = more potent) of -1.63.

The sequence TTGCGGATCAGCAGCTCCGTGG came in with a sensor-assay potency score (higher = more potent) of -1.49.

In turn, TGGCGCACAGGTTCGTGTCTTC showed a sensor-assay potency score (higher = more potent) of -0.891.

Sequence TGGATGGCGCACAGGTTCGTGT gave a sensor-assay potency score (higher = more potent) of -1.93.

For another test, the target named is HKR1. The description is as above. The note with it: shRNA.
Sequence ATAAACTTGAAAACAGCTGAGA came in with a sensor-assay potency score (higher = more potent) of -0.36.

The sequence TACCAGTACAGTCTCATGCATA had a sensor-assay potency score (higher = more potent) of -0.938.

With TTAACTTAGCACAAAAGCCTTG, the sensor-assay potency score (higher = more potent) was -0.326.

TTTGGTATCTAGCAATGGCTGA displayed a sensor-assay potency score (higher = more potent) of -0.389.

In the case of TACTTTGTCTGTTTCCTCTAGA, the sensor-assay potency score (higher = more potent) worked out at 0.778.

With TTGATGAGGACTGACATACTGC, the sensor-assay potency score (higher = more potent) was -0.174.

Consider TTGACTCCTTGATAAAGCCTGG, for which the sensor-assay potency score (higher = more potent) was -0.606.

In turn, TTGACTTCCACGTAAAGCCTCG returned a sensor-assay potency score (higher = more potent) of -0.345.

With TTGATTTCTCCAAATCCTGAGA, the sensor-assay potency score (higher = more potent) is -0.892.

For the sequence TAACTTAGCACAAAAGCCTTGC, the sensor-assay potency score (higher = more potent) was found to be 0.138.

Sequence TTTGACTCCTTGATAAAGCCTG showed a sensor-assay potency score (higher = more potent) of -0.108.

TTAAGGTTTGACTTCAGGCTAA had a sensor-assay potency score (higher = more potent) of 0.0194.

In a further test the target is HLA-DMA. The description is as above. Conditions: shRNA.
TTCGTGAGTCACAATGCAGGAG yielded a sensor-assay potency score (higher = more potent) of 0.512.

In turn, TTCACTGTCAGCATGGGTGGGA showed a sensor-assay potency score (higher = more potent) of 0.0511.

Take TGTGTAGCGGTCAATTTCGTGA: the sensor-assay potency score (higher = more potent) is -0.684.

As to TCAGCGTGAACACTTCAGCGAT, the sensor-assay potency score (higher = more potent) was -1.13.

ATTTCGTGAGTCACAATGCAGG gave a sensor-assay potency score (higher = more potent) of -1.4.

On to TTGCTGGATCATCCACTCGCAG, for which the sensor-assay potency score (higher = more potent) was -1.31.

TTACTGACAAAACAGACCAAAG returned a sensor-assay potency score (higher = more potent) of -1.69.

Sequence TAGATGATGAGAACAATGCCCA had a sensor-assay potency score (higher = more potent) of -0.0715.

As for TCGTGAGTCACAATGCAGGAGA, the sensor-assay potency score (higher = more potent) is -0.908.

With TGCTGGATCATCCACTCGCAGA, the sensor-assay potency score (higher = more potent) is -1.77.

As to TTGGAGTAGGAGCTTCAGGGAC, the sensor-assay potency score (higher = more potent) was -1.01.

Another test has as its target HLA-DRA. The test is described as above. Conditions: shRNA.
On to TAAACAATAAGTACACAAGAGA, for which the sensor-assay potency score (higher = more potent) was -0.861.

Regarding TCTTCAGTGATCTTCTCTCTAA, the sensor-assay potency score (higher = more potent) was -0.905.

Consider TACCTCTGGAGGTACATTGGTG, for which the sensor-assay potency score (higher = more potent) is -0.943.

In the case of TTCTGCTGCATTGCTTTTGCGC, the sensor-assay potency score (higher = more potent) was -0.581.

The sequence AGACTGTCTCTGACACTCCTGT came in with a sensor-assay potency score (higher = more potent) of -1.07.

On to TAAACTCGCCTGATTGGTCAGG, for which the sensor-assay potency score (higher = more potent) is -0.677.

Consider TTGTCTATGAAACAGATGAGGA, for which the sensor-assay potency score (higher = more potent) was -0.94.
